Assay results: PubChem BioAssay
Activity calls are given as the source filed them. No rule for the calls is given here.

Columns and labels:
[1] = tested on: Botulinum neurotoxin type F light chain protease (Clostridium botulinum); assay: Botulinum neurotoxin type F light chain protease inhibition, multiplex microsphere flow cytometry, validation set (AID 588459); details: multiplex microsphere protease substrate cleavage assay, at 10 µM, active compounds read high
[2] = molecular target: Botulinum neurotoxin type A (Clostridium botulinum) (UniProt P0DPI0); assay: BoNT/A light chain protease inhibitors, biochemical, multiplex microsphere flow cytometry, validation set (AID 588460); details: at 10 µM, active compounds read high
Chain of Botulinum neurotoxin type A (Clostridium botulinum) (P0DPI0 whole entry, looked up): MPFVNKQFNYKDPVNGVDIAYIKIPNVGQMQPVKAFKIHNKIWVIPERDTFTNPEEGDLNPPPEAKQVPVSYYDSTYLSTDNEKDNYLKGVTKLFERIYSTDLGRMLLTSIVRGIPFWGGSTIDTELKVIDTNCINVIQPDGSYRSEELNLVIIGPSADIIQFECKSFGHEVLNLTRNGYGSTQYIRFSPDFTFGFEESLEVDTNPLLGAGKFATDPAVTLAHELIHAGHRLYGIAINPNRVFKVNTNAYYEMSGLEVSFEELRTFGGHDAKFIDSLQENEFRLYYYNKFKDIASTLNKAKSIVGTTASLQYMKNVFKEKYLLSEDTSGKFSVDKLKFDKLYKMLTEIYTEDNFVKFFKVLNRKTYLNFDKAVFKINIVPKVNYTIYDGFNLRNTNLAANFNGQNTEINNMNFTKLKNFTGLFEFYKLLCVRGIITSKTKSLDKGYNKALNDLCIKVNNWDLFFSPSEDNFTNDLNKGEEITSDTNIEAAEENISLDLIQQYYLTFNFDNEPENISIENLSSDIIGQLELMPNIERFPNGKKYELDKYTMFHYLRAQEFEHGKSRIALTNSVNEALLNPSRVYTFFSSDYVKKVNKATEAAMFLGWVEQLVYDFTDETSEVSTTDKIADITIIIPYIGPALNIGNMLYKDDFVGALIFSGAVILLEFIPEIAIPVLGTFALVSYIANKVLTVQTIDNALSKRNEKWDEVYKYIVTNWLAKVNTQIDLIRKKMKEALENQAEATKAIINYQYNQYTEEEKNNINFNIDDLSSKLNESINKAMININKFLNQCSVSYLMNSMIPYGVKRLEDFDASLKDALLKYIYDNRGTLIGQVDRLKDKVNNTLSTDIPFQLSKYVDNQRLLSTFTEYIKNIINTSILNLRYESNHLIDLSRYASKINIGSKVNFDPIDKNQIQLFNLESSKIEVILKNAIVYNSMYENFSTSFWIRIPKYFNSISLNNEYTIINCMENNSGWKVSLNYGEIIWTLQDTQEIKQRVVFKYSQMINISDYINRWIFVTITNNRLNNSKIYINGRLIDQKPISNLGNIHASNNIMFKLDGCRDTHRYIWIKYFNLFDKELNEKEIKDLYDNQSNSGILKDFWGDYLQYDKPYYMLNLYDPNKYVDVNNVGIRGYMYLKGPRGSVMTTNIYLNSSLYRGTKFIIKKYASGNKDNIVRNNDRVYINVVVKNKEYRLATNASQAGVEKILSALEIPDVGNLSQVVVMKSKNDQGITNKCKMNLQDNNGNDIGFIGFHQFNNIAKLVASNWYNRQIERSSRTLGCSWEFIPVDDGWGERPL

[3] = molecular target: Lethal factor (Bacillus anthracis) (UniProt P15917); assay: Lethal factor protease inhibitors, Bacillus anthracis, multiplex microsphere cleavage assay, validation set (AID 588461); details: flow cytometry, at 10 µM, active compounds read high
Chain of Lethal factor (Bacillus anthracis) (P15917 whole entry, looked up): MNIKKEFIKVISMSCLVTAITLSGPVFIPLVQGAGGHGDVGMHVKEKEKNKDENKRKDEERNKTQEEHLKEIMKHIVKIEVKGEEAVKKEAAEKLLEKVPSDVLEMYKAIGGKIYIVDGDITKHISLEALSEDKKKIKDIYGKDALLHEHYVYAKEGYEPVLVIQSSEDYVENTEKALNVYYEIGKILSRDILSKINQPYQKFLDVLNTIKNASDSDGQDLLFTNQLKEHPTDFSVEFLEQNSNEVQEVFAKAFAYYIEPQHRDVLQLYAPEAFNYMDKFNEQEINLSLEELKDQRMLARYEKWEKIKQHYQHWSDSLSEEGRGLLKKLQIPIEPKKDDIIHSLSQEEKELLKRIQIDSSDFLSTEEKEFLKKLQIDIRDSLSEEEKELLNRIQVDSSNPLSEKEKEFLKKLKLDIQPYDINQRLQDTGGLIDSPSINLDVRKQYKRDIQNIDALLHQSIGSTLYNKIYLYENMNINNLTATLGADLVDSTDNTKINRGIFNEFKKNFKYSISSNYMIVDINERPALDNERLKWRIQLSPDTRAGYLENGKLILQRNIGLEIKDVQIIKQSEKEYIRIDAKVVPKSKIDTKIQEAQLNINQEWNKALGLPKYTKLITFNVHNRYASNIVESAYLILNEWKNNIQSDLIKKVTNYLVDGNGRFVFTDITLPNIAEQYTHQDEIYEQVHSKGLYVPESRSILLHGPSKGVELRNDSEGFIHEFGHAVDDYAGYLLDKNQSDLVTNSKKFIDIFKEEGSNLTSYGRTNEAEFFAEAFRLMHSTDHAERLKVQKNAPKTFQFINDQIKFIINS

Measured: inhibition

CC(=O)N(CCC1(c2ccc(C)cc2)CCOC(C(C)C)C1)Cc1ccco1 (stereo not given)
inactive: [1] -5.3% | [2] 0% | [3] -7.5%

COC(=O)CCC(=O)CN
inactive: [1] 0.5% | [2] 0.6% | [3] 0.6%

CS(=O)(=O)Nc1cccc(C(=O)CC2(O)C(=O)Nc3ccc(Br)cc32)c1 (stereo not given)
inactive: [1] 3.1% | [2] 1.3% | [3] 6.6%

CCNC(=S)N1CCN(CCN2C(=O)c3cccc4cccc(c34)C2=O)CC1
inactive: [1] 5.8% | [2] 3.7% | [3] 10.2%

CN(C)CCOC(c1ccccc1)c1ccccc1 (tested in a mixture with another compound)
inactive: [1] 1.8% | [2] -2.5% | [3] -6.7%

CCOC(=O)C(NC(=O)CCC(=O)Nc1ccc(S(N)(=O)=O)cc1)C(O)c1ccccc1 (stereo not given)
inactive: [1] -0.5% | [2] -1% | [3] 5.9%

COCCNC(=O)CSc1ccc(Cl)cc1
inactive: [1] 1.8% | [2] 0.7% | [3] 1.4%

Cc1nonc1CN(C)C(=O)c1ccc(OC2CCN(Cc3ccccn3)CC2)cc1
inactive: [1] 0% | [2] -1.4% | [3] -0.2%

COc1cc(C(=O)OCCn2c(=O)c3c(ncn3CCN(C)C)n(C)c2=O)cc(OC)c1OC
inactive: [1] 5.1% | [2] 2.5% | [3] -3.1%

CC1COc2c(N3CCN(C)CC3)c(F)cc3c(=O)c(C(=O)O)cn1c23 (stereo not given)
inactive: [1] -0.1% | [2] -0.3% | [3] 3.1%
